# According to PubChem BioAssay:
# Values without a mark were called inactive. For some assays here: Results with a measured potency or affinity are listed apart. Calls of active or inactive are those of the source. Unless noted, the rule behind the calls is not given here.
# Key:
# [1] = antimalarial activity against Dd2 strain (AID 2302;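 active = growth inhibition above 50% at the single 2 µM test dose, taken to imply half-maximal potency below 2 µM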;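 note: 0% = DMSO untreated growth and 100% = chloroquine plus artemisinin killed control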); conditions: P. falciparum Dd2 in RBCs, LDH growth readout, 72 h; at 2 µM; active compounds read high
# [2] = HepG2 cytotoxicity, primary screen, cytotoxicity control for P. falciparum antimalarial project, cell-based, ATP luminescence (AID 2303;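 active = inhibition above 50%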;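 note: 0% = DMSO wells and 100% = digitonin-killed cells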); conditions: HepG2 viability, 24-48 h, at 10 µM, active compounds read high
# [3] = target: L-lactate dehydrogenase (Plasmodium falciparum (isolate CDC / Honduras)) (UniProt Q27743); assay: PfLDH activity inhibition – cell lysate, 3D7 strain, counter-screen for P. falciparum growth inhibition project (AID 2304);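 note: 0% = vehicle and 100% = reference inhibitor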; conditions: P. falciparum 3D7 crude extract, LDH APAD/NBT absorbance; at 2 µM; active compounds read high
# [4] = inhibition of 3D7 malaria parasite growth – strain 3D7 (AID 2306);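 note: 0% = DMSO wells and 100% = chloroquine plus artemisinin control wells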; conditions: P. falciparum 3D7 erythrocytic growth, LDH absorbance, 72 h; at 2 µM; active compounds read high
# [5] = target: Calcium-dependent protein kinase 1 (Plasmodium falciparum (isolate 3D7)) (UniProt P62344); assay: PfCDPK1 kinase inhibitors, biochemical, TCAMS library (AID 1159585; cut-off not given, nearly all actives have IC50 up to about 0.98 µM;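 note: inhibitors leave more ATP so luminescence rises with inhibition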); conditions: recombinant PfCDPK1, Kinase-Glo ATP depletion luminescence
# [6] = target: Plasmodium falciparum protein kinase 6 (PK6, PF3D7_1337100) (UniProt Q8IDW1); assay: PfPK6 kinase inhibitors, biochemical, TCAMS library (AID 1159586); conditions: recombinant PfPK6, Kinase-Glo ATP depletion luminescence
# [7] = target: Protein kinase 7 (PK7), Plasmodium falciparum 3D7 (PF3D7_0213400) (UniProt Q7YTF7); assay: inhibition of Plasmodium PK7 catalytic activity – biochemical, TCAMS antimalarial set, Kinase-Glo luminescence (AID 1159587); conditions: recombinant PfPK7, Kinase-Glo ATP depletion luminescence
# [8] = target: Calcium-dependent protein kinase 4 (Plasmodium falciparum (isolate 3D7)) (UniProt Q8IBS5); assay: PfCDPK4 kinase inhibitors, biochemical, TCAMS library (AID 1159588; cut-off not given, nearly all actives have IC50 up to about 0.91 µM); conditions: recombinant PfCDPK4, Kinase-Glo ATP depletion luminescence
# Calcium-dependent protein kinase 4 (Plasmodium falciparum (isolate 3D7)), sequence (Q8IBS5 whole entry, looked up): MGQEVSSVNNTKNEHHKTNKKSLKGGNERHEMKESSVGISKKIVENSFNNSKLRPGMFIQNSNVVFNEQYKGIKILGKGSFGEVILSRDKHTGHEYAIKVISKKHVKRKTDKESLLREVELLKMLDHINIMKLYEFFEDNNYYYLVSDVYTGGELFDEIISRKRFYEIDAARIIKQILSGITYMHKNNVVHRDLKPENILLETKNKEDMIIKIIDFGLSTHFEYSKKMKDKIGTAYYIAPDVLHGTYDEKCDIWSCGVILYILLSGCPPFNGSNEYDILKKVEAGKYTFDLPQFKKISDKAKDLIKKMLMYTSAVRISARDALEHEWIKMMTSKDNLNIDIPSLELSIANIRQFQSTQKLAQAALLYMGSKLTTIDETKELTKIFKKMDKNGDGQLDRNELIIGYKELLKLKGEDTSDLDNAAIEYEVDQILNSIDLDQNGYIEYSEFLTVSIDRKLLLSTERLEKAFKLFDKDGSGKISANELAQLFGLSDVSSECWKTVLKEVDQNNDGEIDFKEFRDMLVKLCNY
# Plasmodium falciparum protein kinase 6 (PK6, PF3D7_1337100), sequence (Q8IDW1 1-305): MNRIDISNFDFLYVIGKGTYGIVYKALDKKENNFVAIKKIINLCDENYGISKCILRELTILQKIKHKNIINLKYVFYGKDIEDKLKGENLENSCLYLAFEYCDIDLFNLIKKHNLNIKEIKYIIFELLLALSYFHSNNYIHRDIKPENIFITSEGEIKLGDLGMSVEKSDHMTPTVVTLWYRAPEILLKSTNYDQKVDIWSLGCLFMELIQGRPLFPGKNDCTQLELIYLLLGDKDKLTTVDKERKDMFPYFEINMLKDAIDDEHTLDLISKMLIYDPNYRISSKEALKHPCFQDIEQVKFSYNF
# Protein kinase 7 (PK7), Plasmodium falciparum 3D7 (PF3D7_0213400), sequence (Q7YTF7 1-343): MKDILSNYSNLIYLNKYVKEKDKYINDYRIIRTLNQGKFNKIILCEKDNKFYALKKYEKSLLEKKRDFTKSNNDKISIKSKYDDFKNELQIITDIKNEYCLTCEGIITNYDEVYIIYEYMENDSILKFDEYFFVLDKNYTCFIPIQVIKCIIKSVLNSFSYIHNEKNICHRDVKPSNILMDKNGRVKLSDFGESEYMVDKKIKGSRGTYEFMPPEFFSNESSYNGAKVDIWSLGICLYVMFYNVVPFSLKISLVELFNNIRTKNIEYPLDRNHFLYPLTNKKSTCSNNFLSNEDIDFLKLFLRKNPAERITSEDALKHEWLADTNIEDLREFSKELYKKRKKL
# Calcium-dependent protein kinase 1 (Plasmodium falciparum (isolate 3D7)), sequence (P62344 whole entry, looked up): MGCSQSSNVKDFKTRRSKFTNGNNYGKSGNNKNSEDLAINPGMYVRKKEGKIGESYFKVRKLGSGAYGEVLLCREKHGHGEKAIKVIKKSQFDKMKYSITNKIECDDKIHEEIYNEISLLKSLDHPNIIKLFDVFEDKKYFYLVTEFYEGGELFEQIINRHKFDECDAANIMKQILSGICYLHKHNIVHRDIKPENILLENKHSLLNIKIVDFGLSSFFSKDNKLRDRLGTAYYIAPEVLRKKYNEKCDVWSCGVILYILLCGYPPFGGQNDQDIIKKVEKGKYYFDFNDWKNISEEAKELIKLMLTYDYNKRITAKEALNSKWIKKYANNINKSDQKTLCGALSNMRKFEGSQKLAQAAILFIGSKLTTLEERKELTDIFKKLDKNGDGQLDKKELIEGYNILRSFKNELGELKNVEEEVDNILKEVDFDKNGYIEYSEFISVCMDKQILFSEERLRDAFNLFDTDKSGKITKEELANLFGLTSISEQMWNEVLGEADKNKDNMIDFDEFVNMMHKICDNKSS
# L-lactate dehydrogenase (Plasmodium falciparum (isolate CDC / Honduras)), sequence (Q27743 whole entry, looked up): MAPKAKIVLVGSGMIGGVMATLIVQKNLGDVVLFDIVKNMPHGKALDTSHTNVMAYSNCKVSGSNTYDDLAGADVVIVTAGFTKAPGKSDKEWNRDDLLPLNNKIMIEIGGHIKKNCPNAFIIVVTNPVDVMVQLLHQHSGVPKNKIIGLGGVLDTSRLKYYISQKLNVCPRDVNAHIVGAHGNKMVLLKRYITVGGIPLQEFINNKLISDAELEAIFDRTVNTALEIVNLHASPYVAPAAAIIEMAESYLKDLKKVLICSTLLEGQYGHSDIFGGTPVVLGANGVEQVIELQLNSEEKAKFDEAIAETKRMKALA
Compound,growth inhibition [1],inhibition [2],inhibition [3],growth inhibition [4],outcome [5],outcome [6],outcome [7],outcome [8]
O=C(Nc1ccc(OC2CCN(Cc3ccc(F)cc3)C2)c(Cl)c1)c1ccsc1 (stereo not given),95% (active),26%,-3%,98% (active),inactive,inactive,inactive,inactive
CC(C)c1nc2c(N)nc(N)nc2nc1N,-1%,64% (active),2%,84% (active),inactive,inactive,inactive,inactive
CN1CCC(C(=O)Nc2ccc(-c3ccc(-c4nc5ccc(C(F)(F)F)cc5[nH]4)s3)cc2)CC1,95% (active),53% (active),4%,101% (active),inactive,inactive,inactive,inactive
CCCCCN1CCC(NS(=O)(=O)c2cccc(C(=O)Nc3ccc(Cl)cc3)c2)CC1,29%,24%,-3%,88% (active),inactive,inactive,inactive,inactive
COCCn1c(SC(C)C(=O)Nc2cc(C(F)(F)F)ccc2Cl)nc2ccccc2c1=O (stereo not given),95% (active),8%,4%,97% (active),inactive,inactive,inactive,inactive
Clc1ccc2c(Cl)c(CNCCCNc3nc4ccccc4[nH]3)[nH]c2c1,7%,38%,-1%,101% (active),inactive,inactive,inactive,inactive
CN(C)C(CNC(=O)c1cc(-c2ccncc2)c(-c2ccc(NC(=O)Nc3cccc(Cl)c3)cc2)o1)c1ccccc1 (stereo not given),100% (active),12%,-1%,101% (active),inactive,inactive,inactive,inactive
CCCN(C(=O)c1ccccc1C)c1nnc(-c2ccccc2C)s1,65% (active),16%,-7%,90% (active),inactive,inactive,inactive,inactive
NC(N)=NN=CC(=O)Nc1ccc(Br)cc1,1%,5%,0%,100% (active),inactive,inactive,inactive,inactive
CCCCCCCN1CC[C@@H](CCCc2ccnc3ccc(OCCC4CCNCC4)cc23)[C@@H](CC)C1,100% (active),94% (active),-4%,104% (active),inactive,inactive,inactive,inactive
O=C(C=Cc1ccc([N+](=O)[O-])cc1)N1CCC(CCN2CCC(c3c[nH]c4ccccc34)CC2)CC1,48%,60% (active),-2%,100% (active),inactive,inactive,inactive,inactive
COc1ccccc1N1CCN(CCCCNC(=O)c2ccc(NC(=O)c3ccc(C(F)(F)F)cc3)cc2)CC1,37%,25%,0%,100% (active),inactive,inactive,inactive,inactive
N#Cc1ccc(-c2ccc(C(=O)NCC3CCN(CCN4CCC(c5ccc6c(c5OCC(N)=O)CCCC6)CC4)CC3)cc2)cc1,99% (active),56% (active),-7%,99% (active),inactive,inactive,inactive,inactive
O=C(/C=C/c1ccc(Cl)c(Cl)c1)NCCCCCN1CCC(c2c[nH]c3cc(O)ccc23)CC1,2%,32%,3%,101% (active),inactive,inactive,inactive,inactive
Cn1cncc1C(=O)Nc1cccc(-c2ccc(-c3nc4ccccc4[nH]3)s2)c1,25%,-3%,-3%,102% (active),inactive,inactive,inactive,inactive
CN(Cc1cccc(F)c1)C1CCN(c2cc(NC(=O)c3ccc(F)cc3)ccn2)C1 (stereo not given),14%,7%,-3%,83% (active),inactive,inactive,inactive,inactive
C/C(=C\C(=O)NC1CC1)c1ccccc1OCc1ccccc1,1%,3%,-1%,90% (active),inactive,inactive,inactive,inactive
O=C(Nc1cccc(OC2CCN(Cc3ccc(F)cc3)CC2)c1)c1ccc(C(F)(F)F)cc1,6%,28%,3%,94% (active),inactive,inactive,inactive,inactive
O=C(/C=C/c1ccc(Cl)c(Cl)c1)NC1CCC(CN2CCC(c3nc4ccc(O)cc4[nH]3)CC2)CC1 (stereo not given),84% (active),41%,-6%,101% (active),inactive,inactive,inactive,inactive
CCN(CCO)CCc1cccc(Nc2nccc(-c3c(-c4ccc(NC(=O)C(C)(C)C)cc4)nn4ccccc34)n2)c1,96% (active),62% (active),4%,101% (active),inactive,inactive,inactive,inactive

Compound,growth inhibition [1],inhibition [2],inhibition [3],growth inhibition [4],outcome [5],outcome [6],outcome [7],outcome [8]
COCCN(C)c1ccc(C(=O)Nc2ccccc2)cc1NS(=O)(=O)Cc1ccccc1,47%,2%,-5%,92% (active),inactive,inactive,inactive,inactive
CC(=O)c1cccc(NC(=O)NC2CCN(CCCCCNC(=O)/C=C/c3ccc(Cl)c(Cl)c3)CC2)c1,1%,7%,1%,94% (active),inactive,inactive,inactive,inactive
O=C(NC1CCCCC1)N(CCCn1ccnc1)Cc1csc(-c2ccc(CNCc3ccccc3)cc2)n1,48%,5%,0%,97% (active),inactive,inactive,inactive,inactive
COc1ccc2nc3cc(Cl)ccc3c(NCCCN3CCNCC3)c2c1,74% (active),18%,-3%,104% (active),inactive,inactive,inactive,inactive
CCN(CC)Cc1ccc2c(=O)cc(CCc3cccc(F)c3F)n(CC(=O)N(Cc3ccc(-c4ccc(C(F)(F)F)cc4)cc3)C(C)C)c2c1,63% (active),82% (active),-6%,102% (active),inactive,inactive,inactive,inactive
COc1ccc2nc(-c3ccc(C(=O)NCCCN4CCN(c5cc(Cl)ccc5OC)CC4)cc3)[nH]c2c1,53% (active),-2%,1%,97% (active),inactive,inactive,inactive,inactive
Cc1cccc(-c2nc3cc(NC(=O)c4ccc([N+](=O)[O-])o4)ccc3o2)c1,73% (active),8%,4%,94% (active),inactive,inactive,inactive,inactive
O=S(=O)(Nc1ccc(-c2ccc(CN3CCCC3)cc2)cc1)c1cccc2cccnc12,10%,37%,-8%,91% (active),inactive,inactive,inactive,inactive
CCCC(CNCc1cccc(OC(F)(F)F)c1)CNc1cc(=O)c2ccccc2[nH]1 (stereo not given),95% (active),-4%,-2%,101% (active),inactive,inactive,inactive,inactive
Cc1[nH]c(CNCCCNc2cc(=O)c3ccccc3[nH]2)c(Br)c1Br,47%,-3%,4%,91% (active),inactive,inactive,inactive,inactive
O=C(NC1CCC(N2CCC(O)(c3ccc(F)cc3)CC2)CC1)c1cc2ccccc2[nH]1 (stereo not given),8%,9%,-4%,94% (active),inactive,inactive,inactive,inactive
Nc1nc(N)c2c(ccc3c2ccn3Cc2ccc(-c3ccccc3)cc2)n1,93% (active),100% (active),4%,98% (active),inactive,inactive,inactive,inactive
CCOc1ccnc(=O)[nH]1,95% (active),-4%,5%,97% (active),inactive,inactive,inactive,inactive
CN1CCN(c2ccc3nc(-c4ccc(Cc5cc(Cl)ccc5OCc5ccccc5)o4)[nH]c3c2)CC1,79% (active),27%,2%,102% (active),inactive,inactive,inactive,inactive
Cc1cc(-c2cnc(N)c(-c3ccc(N4CCN(C)CC4)nc3)c2)cc(C)c1O,33%,-12%,7%,91% (active),inactive,inactive,inactive,inactive
COc1cc(F)c2ncc(C#N)c(CCN3CCC(NCc4ccc5c(c4)OCCO5)CC3)c2c1,59% (active),5%,-7%,97% (active),inactive,inactive,inactive,inactive
COc1ccc(-c2cncc3ccc(C(=O)NCCCn4ccnc4)nc23)cc1,99% (active),28%,-3%,95% (active),inactive,inactive,inactive,inactive
Cc1cc(CNCC2CCC(CNCCCc3ccccc3)CC2)ccc1O (stereo not given),0%,25%,7%,101% (active),inactive,inactive,inactive,inactive
Cc1ccc(CN2CCN(c3cc4c(cc3Cl)CCN4C(=O)Cc3ccc(NC(=O)c4ccc(C(F)(F)F)cc4)cc3)CC2)cc1,-8%,15%,4%,88% (active),inactive,inactive,inactive,inactive
c1cncc(-c2cc(N3CCCCC3)nc(-c3ccncc3)n2)c1,46%,18%,2%,99% (active),inactive,inactive,inactive,inactive
